Sampled rows, rich in hits. Any-hit rate of the full collection: about 2.4%.
NOD2-RIPK2 inh: blocks binding of human NOD2 to RIPK2; inhibition, % at 4.98 µM; CHO BLA complementation NOD2-RIPK2, CCF4 ratio; 360,000 compounds, 0.38% hits; O43353; in the data active = inhibition above about 21%;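 also: 0% = vehicle only and 100% = reference blocker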
m5-HT2A agonist: agonists of mouse serotonin 5-HT2A receptor (HTR2A); P35363; CHO-K1 mHTR2A beta-arrestin complementation, luminescence; percent of 30 µM serotonin response; activation, % at 7.6 µM; 360,000 compounds, 0.66% hits; AID 624169;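 active = activation above a run cutoff, the mean activation of all tested compounds plus 3 SD, cut at about 14% in these data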;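 also: 0% = plate median of compound wells and 100% = 30 µM serotonin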
ABHD5 PLIN5 PPI: inhibitors of human ABHD5-perilipin-5 interaction | Split G. princeps luciferase complementation, luminescence, 4 h | inhibition, % at 4 µM | 360,000 compounds, 0.78% hits | AID 602281;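 active = inhibition above the mean inhibition across every tested compound plus 3 SD, cut at about 22% in these data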;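 also: 0% = DMSO only wells and the 100% control is not disclosed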
TLR9-MyD88 inh: blocks human TLR9 binding to MyD88; Q9NR96+Q99836; CHO BLA complementation TLR9-MyD88, CCF4 FRET ratio; inhibition, % at 4.98 µM; 340,000 compounds, 0.21% hits;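 active = inhibition above the mean over all tested compounds plus 3 SD, cut at about 21% in these data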;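 also: 0% = DMSO only wells and 100% = clavulanate BLA inhibitor control wells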
TLR4 MyD88 comp: TLR4-MyD88 interaction inhibition in cells; O00206+Q99836; HeLa CL3-4 TLR4/MyD88 BLA complementation, FRET ratio; inhibition, % at 8.4 µM; 200,000 compounds, 0.18% hits; in the data active = inhibition above about 25%;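 also: 0% = vehicle and 100% = reference inhibitor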
Target sequence (O00206 whole entry, looked up): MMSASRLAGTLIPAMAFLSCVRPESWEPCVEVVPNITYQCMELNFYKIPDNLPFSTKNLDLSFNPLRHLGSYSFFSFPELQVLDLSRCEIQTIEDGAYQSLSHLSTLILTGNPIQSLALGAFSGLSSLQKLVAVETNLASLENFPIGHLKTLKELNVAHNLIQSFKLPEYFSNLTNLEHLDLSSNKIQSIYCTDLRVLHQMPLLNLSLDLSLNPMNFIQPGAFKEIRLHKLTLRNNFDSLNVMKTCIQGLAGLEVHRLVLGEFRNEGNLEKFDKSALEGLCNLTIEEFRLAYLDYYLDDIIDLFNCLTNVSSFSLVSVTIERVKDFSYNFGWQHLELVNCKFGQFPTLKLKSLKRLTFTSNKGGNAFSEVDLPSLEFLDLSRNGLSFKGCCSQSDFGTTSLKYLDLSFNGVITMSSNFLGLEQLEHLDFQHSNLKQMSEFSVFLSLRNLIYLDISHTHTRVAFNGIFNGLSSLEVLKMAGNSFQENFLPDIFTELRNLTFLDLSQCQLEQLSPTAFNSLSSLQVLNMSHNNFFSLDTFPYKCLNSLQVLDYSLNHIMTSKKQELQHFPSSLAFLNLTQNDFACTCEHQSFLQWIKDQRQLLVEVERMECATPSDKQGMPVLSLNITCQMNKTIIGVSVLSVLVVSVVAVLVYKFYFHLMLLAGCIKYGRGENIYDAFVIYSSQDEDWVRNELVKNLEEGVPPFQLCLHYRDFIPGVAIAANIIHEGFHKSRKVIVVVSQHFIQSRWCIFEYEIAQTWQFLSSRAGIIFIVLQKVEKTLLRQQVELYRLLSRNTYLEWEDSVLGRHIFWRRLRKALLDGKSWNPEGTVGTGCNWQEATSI
Target sequence (Q99836 whole entry, looked up): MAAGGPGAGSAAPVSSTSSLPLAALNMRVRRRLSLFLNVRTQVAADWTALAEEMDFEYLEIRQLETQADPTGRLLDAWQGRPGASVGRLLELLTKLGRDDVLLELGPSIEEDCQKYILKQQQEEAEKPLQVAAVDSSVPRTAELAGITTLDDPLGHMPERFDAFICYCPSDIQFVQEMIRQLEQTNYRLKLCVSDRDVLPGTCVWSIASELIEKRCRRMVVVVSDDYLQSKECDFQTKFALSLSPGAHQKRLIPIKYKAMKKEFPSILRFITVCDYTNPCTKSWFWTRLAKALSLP
CRFR2-BP antag: blocks CRF-induced signaling of the CRF-BP/CRF-R2 complex; inhibition, % at 11.8 µM; 350,000 compounds, 0.59% hits; HEK293 CRF-R2/CRF-BP, CRF-induced calcium fluorescence; AID 588475;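 active = inhibition of the ligand-induced calcium signal above about 50% at the single tested concentration, limit read from the data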
* = called active by the depositor.

CCn1c(C)nc2cc(C(=O)NN=Cc3ccc([N+](=O)[O-])cc3)ccc21 was read as NOD2-RIPK2 inh -3, m5-HT2A agonist 10, ABHD5 PLIN5 PPI 9, TLR9-MyD88 inh 1 and CRFR2-BP antag 73*.
Screening COc1ccc(C(=O)N2CCCCC2c2cc(C(=O)Nc3cccc(C#N)c3)no2)cc1 (stereo not drawn) returned NOD2-RIPK2 inh 2, m5-HT2A agonist -4 and ABHD5 PLIN5 PPI -2.
O=C(COc1ccc(CNC[C@H]2O[C@@H](n3ccc(=O)[nH]c3=O)[C@H](O)[C@@H]2O)cc1)Nc1nccs1 was read as NOD2-RIPK2 inh -9, m5-HT2A agonist 1 and ABHD5 PLIN5 PPI 3.
For C=CC(=O)Oc1ccc(N2Cc3ccccc3C2=O)cc1 the results were NOD2-RIPK2 inh -4, m5-HT2A agonist 3, ABHD5 PLIN5 PPI 6 and CRFR2-BP antag 97*.
`CCOc1ccccc1N(C)C(=O)Cn1ncc2c([nH]c3ccccc32)c1=O` gave NOD2-RIPK2 inh -3, m5-HT2A agonist -6, ABHD5 PLIN5 PPI 0, TLR9-MyD88 inh -3 and CRFR2-BP antag 94*.
COc1cc(NS(=O)(=O)c2ccc(NC(=S)NC(=O)/C=C/c3ccc(OC)c(OC)c3)cc2)ncn1 was read as NOD2-RIPK2 inh -6, m5-HT2A agonist 1, ABHD5 PLIN5 PPI 2, TLR9-MyD88 inh -1, TLR4 MyD88 comp 4 and CRFR2-BP antag -20.
`CC(C)C1C(=O)N(Cc2cn(Cc3ccco3)nn2)CCS(=O)(=O)N1Cc1ccc(-c2ccc(Cl)c(Cl)c2)cc1` (stereo not drawn) gave NOD2-RIPK2 inh -1, m5-HT2A agonist -1, ABHD5 PLIN5 PPI 8, TLR9-MyD88 inh -9 and CRFR2-BP antag -13.
Screening O=C1/C(=C\c2cccc([N+](=O)[O-])c2O)SC(=S)N1Cc1ccccc1 returned NOD2-RIPK2 inh 0, m5-HT2A agonist 4, ABHD5 PLIN5 PPI -10, TLR9-MyD88 inh -8 and CRFR2-BP antag 77*.
For CC1(C(=O)NC2CCN(Cc3ccccc3)CC2)CCN1Cc1ccc2ccccc2c1 (stereo not drawn) the results were NOD2-RIPK2 inh -6, m5-HT2A agonist -3 and ABHD5 PLIN5 PPI 6.
For COc1cc2ccccc2cc1C(=O)N/N=C/c1ccc2c(c1)OCO2 the results were NOD2-RIPK2 inh 3, m5-HT2A agonist -12, ABHD5 PLIN5 PPI 0, TLR9-MyD88 inh -1 and CRFR2-BP antag 53*.
Screening COc1ccc([C@H]2C[C@H](O)C[C@@H](CCn3cc(-c4ccccc4)nn3)O2)cc1 returned NOD2-RIPK2 inh -3, m5-HT2A agonist 2 and ABHD5 PLIN5 PPI 0.
Screening O=C(NC(Nc1ncc(S(=O)(=O)c2ccc([N+](=O)[O-])cc2)s1)(C(F)(F)F)C(F)(F)F)c1ccc(Cl)cc1 returned NOD2-RIPK2 inh 14, m5-HT2A agonist 2, ABHD5 PLIN5 PPI 1, TLR9-MyD88 inh 7, TLR4 MyD88 comp -6 and CRFR2-BP antag 62*.
Screening COCCNC(=S)Nc1ccc(N2CCOCC2)c(S(=O)(=O)Nc2ccc(Cl)cc2)c1 returned NOD2-RIPK2 inh 0, m5-HT2A agonist 7, ABHD5 PLIN5 PPI -4, TLR9-MyD88 inh -1 and CRFR2-BP antag 6.
For COCCn1c(C)cc(C(=O)COC(=O)c2cccc(O)c2)c1C the results were NOD2-RIPK2 inh 0, m5-HT2A agonist 3, ABHD5 PLIN5 PPI 4, TLR9-MyD88 inh 1 and CRFR2-BP antag 2.
`COc1cc(/C=C(\C#N)C(=O)Nc2ccc3c(c2)OCCO3)ccc1O` gave NOD2-RIPK2 inh -11, m5-HT2A agonist -4, ABHD5 PLIN5 PPI 10, TLR9-MyD88 inh 1 and CRFR2-BP antag 73*.
For Cc1cc(NC(=O)Cn2nc3c(cc2=O)CCCC3)ccc1Br the results were NOD2-RIPK2 inh -7, m5-HT2A agonist 8, ABHD5 PLIN5 PPI 6, TLR9-MyD88 inh 1, TLR4 MyD88 comp 3 and CRFR2-BP antag 55*.
`CN(NC(=O)Nc1ccc(Cl)cc1)c1c(Cl)c(Cl)nn1C` gave NOD2-RIPK2 inh -12, m5-HT2A agonist 3, ABHD5 PLIN5 PPI -3, TLR9-MyD88 inh -5, TLR4 MyD88 comp -2 and CRFR2-BP antag -29.
For CC1=C(C(=O)N2CCCCCC2)CC(CC(=O)NCCCN(C)C)C(=O)N1CCCN1CCCC1=O (stereo not drawn) the results were NOD2-RIPK2 inh -5, m5-HT2A agonist -1 and ABHD5 PLIN5 PPI 4.
For CCN(CC)CCOC(=O)C(Cc1ccco1)Cc1cccc2ccccc12 (stereo not drawn) the results were NOD2-RIPK2 inh 0, m5-HT2A agonist -3, ABHD5 PLIN5 PPI 3, TLR9-MyD88 inh 2 and CRFR2-BP antag 52*.
Screening O=C(OCc1ccccc1)N1CCC2CC1c1ccc(N3CCNCC3)cc12 (stereo not drawn) returned NOD2-RIPK2 inh -2, m5-HT2A agonist 9, ABHD5 PLIN5 PPI 6, TLR9-MyD88 inh 10 and CRFR2-BP antag 6.
CCNc1ccc(Br)cc(C(=O)/C=C/c2ccc(Cl)cc2)c1=O was read as NOD2-RIPK2 inh 2, m5-HT2A agonist -4, ABHD5 PLIN5 PPI 27*, TLR9-MyD88 inh 3, TLR4 MyD88 comp -12 and CRFR2-BP antag -28.
`COc1ccccc1NC(=O)c1nc(S(=O)(=O)Cc2ccccc2)ncc1Cl` gave NOD2-RIPK2 inh 14, m5-HT2A agonist 0, ABHD5 PLIN5 PPI 12, TLR9-MyD88 inh 12 and CRFR2-BP antag 51*.
`COc1ccc(OC(=O)C(C)N2C(=O)c3ccccc3C2=O)cc1` (stereo not drawn) gave NOD2-RIPK2 inh -4, m5-HT2A agonist -2, ABHD5 PLIN5 PPI 5, TLR9-MyD88 inh -5 and CRFR2-BP antag -4.
Screening Cc1ccc(-n2nnnc2CNC(=O)C2CC(=O)N(c3ccc(F)cc3)C2)cc1C (stereo not drawn) returned NOD2-RIPK2 inh 0, m5-HT2A agonist 6, ABHD5 PLIN5 PPI 5, TLR9-MyD88 inh 4 and CRFR2-BP antag -2.
For CN(C)c1ncc(S(=O)(=O)c2ccc(Cl)cc2)c(-c2ccc(Cl)cc2Cl)n1 the results were NOD2-RIPK2 inh -12, m5-HT2A agonist 0, ABHD5 PLIN5 PPI 1, TLR9-MyD88 inh 3, TLR4 MyD88 comp 1 and CRFR2-BP antag 56*.
Screening O=C(O)c1ccc(CSc2nnc(-c3ccc(Cl)cc3)o2)cc1 returned NOD2-RIPK2 inh -9, m5-HT2A agonist 10, ABHD5 PLIN5 PPI 8, TLR9-MyD88 inh -1 and CRFR2-BP antag 10.
`COc1ccc(/C=C2/SC(=O)N(NS(=O)(=O)c3ccccc3)C2=S)cc1OC` gave NOD2-RIPK2 inh -9, m5-HT2A agonist -3, ABHD5 PLIN5 PPI -14, TLR9-MyD88 inh 4, TLR4 MyD88 comp 0 and CRFR2-BP antag 52*.
For COc1cccc(CNc2nc(-c3cccnc3)nc3ccccc23)c1 the results were NOD2-RIPK2 inh 3, m5-HT2A agonist 0, ABHD5 PLIN5 PPI 1, TLR9-MyD88 inh 5, TLR4 MyD88 comp 4 and CRFR2-BP antag 96*.
For Cc1cc(S(=O)(=O)Nc2ccc(C(=O)NCC(C)(C)N3CCOCC3)cc2)ccc1F the results were NOD2-RIPK2 inh -5, m5-HT2A agonist -3, ABHD5 PLIN5 PPI 2, TLR9-MyD88 inh 6 and CRFR2-BP antag 54*.

Compound activity: PubChem BioAssay, several laboratories
